Assay [1] is described as follows: qHTS assay to test for compound auto fluorescence at 535 nm (green) in HEK293 cells (AID 720680).
Assay [2] can be described thus: qHTS assay to test for compound auto fluorescence at 460 nm (blue) in HEK293 cell free culture (AID 720681). Put shortly: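 Blue fluorescence (Ex 405/Em 460 nm, triamterene-equivalent) was read immediately after pin transfer of compound or DMSO into medium (DMEM, 10% FBS) without cells.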
A general note: Quantitative high-throughput screening tests each substance at several concentrations.

A short description of assay [3]: qHTS assay to test for compound auto fluorescence at 535 nm (green) in HEK293 cell free culture (AID 720682). In a few lines:
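No cells present: wells hold DMEM supplemented with 10% FBS, into which compound or vehicle is pinned. Green emission is then recorded (485 nm excitation, 535 nm emission) and scaled to fluorescein.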

Assay [4] in a line: qHTS assay to test for compound auto fluorescence at 590 nm (red) in HEK293 cell free culture (AID 720683). Put shortly: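 Red-channel autofluorescence of compounds in culture medium (DMEM, 10% FBS), no cells, measured at 540/590 nm. Rose Bengal sodium is the reference fluorophore for equivalence.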
Assay [5] in a line: qHTS assay to test for compound auto fluorescence at 590 nm (red) in HepG2 cell free culture (AID 720684). In a few lines:
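No cells present: MEM + 10% FBS only. Compound pinned in, red label read (540/590 nm). Activity = fluorescence equivalent to Rose Bengal sodium.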

Assay [6] is described as follows: qHTS assay to test for compound auto fluorescence at 460 nm (blue) in HepG2 cell free culture (AID 720685). Put shortly: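 Cell-free plates of MEM plus 10% FBS received 23 nL compound or DMSO vehicle; blue-channel (405/460 nm) intensity scored against triamterene as reference fluorophore.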
Assay [7] in a line: qHTS assay to test for compound auto fluorescence at 460 nm (blue) in HepG2 cells (AID 720687). Put shortly:
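Blue-channel autofluorescence (Ex/Em 405/460 nm, triamterene-equivalent) was measured after 1 hr compound exposure at 37 C, 5% CO2. Cells were HepG2, plated overnight at 37 C in MEM plus 10% FBS.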

Assay [8] deals with Glucocorticoid receptor (Homo sapiens) (UniProt P04150). In words: qHTS assay to identify small molecule agonists of the glucocorticoid receptor (GR) signaling pathway (AID 720691; active = well fitted activation curve with a large enough effect in the signal ratio in the repeat runs, not every such curve was filed as active; the % refers to the signal ratio). Put shortly:
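Agonist-mode qHTS in HeLa cells stably expressing a glucocorticoid-response-element beta-lactamase reporter. Fluorescence intensity read with FRET substrate (2 h, room temperature) after 18 h compound treatment at 37 C.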

Assay [9] has the same target. In words: qHTS assay to identify small molecule antagonists of the glucocorticoid receptor (GR) signaling pathway (AID 720692; active = well fitted inhibition curve with a large enough effect in the signal ratio in the repeat runs, not every such curve was filed as active; the % refers to the signal ratio). In a few lines:
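Inhibition of dexamethasone-driven (5 nM final) beta-lactamase expression was measured in GRE-reporter HeLa cells over 18 h at 37C. Fluorescence was read after 2 h with the B/G FRET substrate at room temperature.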

Assay [10] is described as follows: qHTS assay to identify small molecule antagonists of the glucocorticoid receptor (GR) signaling pathway - cell viability counter screen (AID 720693). Note: nearly all actives have a fitted effect of over 55% in size.
Assay [11] in a line: qHTS assay for identifying genotoxic compounds that show differential cytotoxicity against isogenic chicken DT40 cell lines with known DNA damage response pathways - wild type cell line (AID 743012). Note: nearly all actives have a fitted effect of over 60% in size. Note: potency is the fitted concentration of half-maximal effect. Put shortly: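 Viability by ATP luminescence (CellTiter-Glo, 30 min RT) after 40 h compound treatment at 37 C/5% CO2, using 300 parental DNA repair-proficient DT40 cells per well.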

The nature of assay [12]: qHTS assay for identifying genotoxic compounds that show differential cytotoxicity against isogenic chicken DT40 cell lines with known DNA damage response pathways - Rev3 mutant cell line (AID 743014). Note: nearly all actives have a fitted effect of over 55% in size. Note: potency is the fitted concentration of half-maximal effect.
Assay [13] in a line: qHTS assay for identifying genotoxic compounds that show differential cytotoxicity against isogenic chicken DT40 cell lines with known DNA damage response pathways - Rad54/Ku70 mutant cell line (AID 743015). Note: nearly all actives have a fitted effect of over 60% in size. Note: potency is the fitted concentration of half-maximal effect.
Assay [14] in a line: qHTS assay to identify small molecule antagonists of the androgen receptor (AR) signaling pathway - cell viability counter screen (AID 743033; note: nearly all actives have a fitted effect of over 45% in size).
Assay [15] is described as follows: qHTS assay to identify small molecule antagonists of the androgen receptor (AR) signaling pathway using the MDA cell line - cell viability counter screen (AID 743041; note: nearly all actives have a fitted effect of over 45% in size; note: potency is the fitted concentration of half-maximal effect). Put shortly:
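Using the breast carcinoma line MDA-kb2 AR-luc, test chemicals were co-incubated with R1881 for 16 h; CellTiter-Fluor reagent, added at 15.5 h, provided a fluorescence measure of live cells.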

Assay [16] can be described thus: qHTS assay to identify small molecule antagonists of the thyroid receptor (TR) signaling pathway - cell viability counter screen (AID 743064). Note: nearly all actives have a fitted effect of over 50% in size. Note: potency is the fitted concentration of half-maximal effect. In a few lines:
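Rat GH3 pituitary tumor cells stably expressing two TR response elements driving luciferase were plated, rested 4 h, then dosed with library compounds and T3 (1 nM final). After 23.5 h at 37 °C, CellTiter-Fluor was added for 30 min and fluorescence recorded.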

Assay [17] deals with Androgen receptor (Homo sapiens) (UniProt P10275). Kind of assay: qHTS assay to identify small molecule antagonists of the androgen receptor (AR) signaling pathway (AID 743035; active = well fitted inhibition curve with a large enough effect in the signal ratio in the repeat runs, not every such curve was filed as active; the % refers to the signal ratio). Put shortly: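 Antagonist mode: AR-bla HEK293 cells co-treated with test compounds and agonist R1881 for 16 h at 37C, 5% CO2. Beta-lactamase activity read as FRET fluorescence after 2 h room-temperature substrate loading.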

Assay [18] shares this target. Kind of assay: qHTS assay to identify small molecule agonists of the androgen receptor (AR) signaling pathway (AID 743036; active = well fitted activation curve with a large enough effect in the signal ratio in the repeat runs, with a control signal flat, not every such curve was filed as active; the % refers to the signal ratio). Put shortly: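 Quantitative HTS of the Tox21 10K library in HEK293 cells bearing a stably integrated UAS-controlled beta-lactamase reporter. Compound exposure lasted 16 h at 37C. Reporter activity was detected by FRET substrate fluorescence after 2 h at room temperature.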

For assay [19] the target is unchanged. In words: qHTS assay to identify small molecule agonists of the androgen receptor (AR) signaling pathway using the MDA cell line (AID 743040; note: nearly all actives have a fitted effect of over 20% in size). In a few lines: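 Stable MMTV-luciferase reporter in MDA-kb2 cells; note the promoter carries GR as well as AR response elements. 16 h compound treatment, 37C, 0% CO2; ONE-Glo luminescence endpoint.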

“And” between values parts separate entries of the source, which are not always exact repeats. Identical values can stand only once. Inconclusive results are not listed. More than one record can exist for a structure, and the calls need not agree. The source made the active and inactive calls. Unless noted, calls come from the whole dose curve; as a rule, active = well fitted curve in the direction sought with a large enough effect in the repeat runs; inconclusive = weak or mixed curves; inactive = no such curve, though single readings can be large; an effect the other way counts as inactive or inconclusive.

This passage reports outcome and Potency results from PubChem BioAssay (Tox21).

Glucocorticoid receptor (Homo sapiens), sequence (P04150 whole entry, looked up): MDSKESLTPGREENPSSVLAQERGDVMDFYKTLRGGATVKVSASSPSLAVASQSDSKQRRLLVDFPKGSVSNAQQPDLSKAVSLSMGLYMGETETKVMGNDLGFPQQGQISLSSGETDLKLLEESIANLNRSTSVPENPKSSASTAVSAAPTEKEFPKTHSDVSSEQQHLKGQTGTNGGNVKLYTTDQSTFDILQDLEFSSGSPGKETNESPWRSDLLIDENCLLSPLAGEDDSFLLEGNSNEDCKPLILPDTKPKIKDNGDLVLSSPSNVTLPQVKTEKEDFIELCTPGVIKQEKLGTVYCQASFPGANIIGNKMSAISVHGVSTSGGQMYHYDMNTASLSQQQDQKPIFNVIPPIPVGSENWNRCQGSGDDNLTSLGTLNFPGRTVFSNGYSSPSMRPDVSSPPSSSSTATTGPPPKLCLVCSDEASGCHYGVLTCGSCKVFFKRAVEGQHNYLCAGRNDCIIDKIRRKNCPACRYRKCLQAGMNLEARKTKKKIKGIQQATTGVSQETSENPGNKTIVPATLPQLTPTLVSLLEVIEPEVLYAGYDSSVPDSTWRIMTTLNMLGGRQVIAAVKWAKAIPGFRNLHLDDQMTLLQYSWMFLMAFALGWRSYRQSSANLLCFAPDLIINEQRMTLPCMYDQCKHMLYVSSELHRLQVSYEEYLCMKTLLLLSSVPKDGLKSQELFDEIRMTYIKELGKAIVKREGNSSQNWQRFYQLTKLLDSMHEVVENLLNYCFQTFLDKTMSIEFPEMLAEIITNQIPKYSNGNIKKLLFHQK
Androgen receptor (Homo sapiens), sequence (P10275 whole entry, looked up): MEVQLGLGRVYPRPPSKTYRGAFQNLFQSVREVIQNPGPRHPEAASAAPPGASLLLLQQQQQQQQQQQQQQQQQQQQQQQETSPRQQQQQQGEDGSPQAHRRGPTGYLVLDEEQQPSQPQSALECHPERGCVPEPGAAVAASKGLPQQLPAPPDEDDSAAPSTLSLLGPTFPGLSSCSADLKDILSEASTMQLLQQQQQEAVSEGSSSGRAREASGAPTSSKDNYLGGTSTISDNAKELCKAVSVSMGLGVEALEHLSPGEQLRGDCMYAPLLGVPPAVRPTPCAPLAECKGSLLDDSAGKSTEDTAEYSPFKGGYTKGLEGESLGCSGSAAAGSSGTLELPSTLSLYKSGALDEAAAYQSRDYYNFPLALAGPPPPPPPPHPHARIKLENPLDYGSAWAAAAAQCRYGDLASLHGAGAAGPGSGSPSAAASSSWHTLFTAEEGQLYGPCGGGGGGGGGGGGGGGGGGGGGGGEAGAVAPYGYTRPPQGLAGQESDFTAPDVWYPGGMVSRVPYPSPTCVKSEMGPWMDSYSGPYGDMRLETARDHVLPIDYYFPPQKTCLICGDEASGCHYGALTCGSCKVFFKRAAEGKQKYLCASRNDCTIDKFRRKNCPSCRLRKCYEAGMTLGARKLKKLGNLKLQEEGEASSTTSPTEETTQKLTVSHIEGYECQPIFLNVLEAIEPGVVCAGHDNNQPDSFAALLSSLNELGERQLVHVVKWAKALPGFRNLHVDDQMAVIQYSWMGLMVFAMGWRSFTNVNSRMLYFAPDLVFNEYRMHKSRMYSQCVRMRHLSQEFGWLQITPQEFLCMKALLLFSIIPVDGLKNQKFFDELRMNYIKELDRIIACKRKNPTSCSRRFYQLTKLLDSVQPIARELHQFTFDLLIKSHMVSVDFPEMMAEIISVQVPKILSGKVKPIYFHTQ

Turning to `O=c1cc[nH]c(=S)[nH]1`, the compound was called inactive in assay [1], in assay [2], in [3], in assay [4], in assay [5] and in assay [6]. For the same compound, the result in assay [7], in assay [9] and in assay [14] was inactive. Also, the Potency result in [8], in [10], in [11], in assay [12], in assay [13] and in assay [15] was “inactive” throughout. For the same compound, the Potency entry in [16] was “inactive”.
Regarding `O=C(O)CS`, the outcome in [1], in [2], in assay [3], in assay [4], in assay [5] and in assay [6] was inactive. Further, the compound was classed as inactive in assay [7], in assay [9] and in assay [14]. Also, the Potency entry in [8], in [10] and in assay [15] was “inactive” in each case. In addition, the Potency result was “inactive and 61.6 µM (active)” in assay [11]; “inactive and 43.6 µM (active)” in assay [12]; “inactive and 12.3 µM (active)” in assay [13]; “inactive and 61.6 µM (active)” in assay [16].
With `O=C(O)c1cccnc1`, the compound was called inactive in [1], in [2], in [3], in assay [4], in assay [5] and in assay [6]. The outcome in assay [7] and in assay [14] was inactive. Moreover, the Potency result in assay [10], in assay [11], in assay [12], in assay [13], in assay [15] and in assay [16] was “inactive” throughout.
Take `CC(O)C(=O)O` (stereo not drawn): the call in [1], in [2], in assay [3], in assay [4], in assay [5] and in assay [6] was inactive. The compound was called inactive in assay [7] and in [14]. The Potency entry in assay [10], in assay [11], in assay [12], in assay [13], in assay [15] and in assay [16] was “inactive” each time.
Regarding `O=C(O)CCCCC(=O)O`, the compound was classed as inactive in assay [1], in [2], in [3], in [4], in assay [5] and in assay [6]. Also, the result in assay [7], in assay [9] and in [14] was inactive. Besides, the Potency entry in assay [8], in assay [10], in assay [15] and in [16] was “inactive” throughout.
With `NC(=O)c1cnccn1`, the compound was classed as inactive in assay [1], in assay [2], in assay [3], in [4], in [5] and in assay [6]. The outcome in assay [7], in assay [9] and in assay [14] was inactive. Also, the Potency entry in [8], in [10], in assay [11], in assay [12], in [13] and in assay [15] was “inactive” throughout. In assay [16], the Potency result was “inactive”.
As to `Cc1ccc(C)c(OCCCC(C)(C)C(=O)O)c1`, the call in [1], in assay [2], in assay [3], in assay [4], in [5] and in assay [6] was inactive. For the same compound, the compound was classed as inactive in [7], in assay [14], in assay [17] and in assay [18]. Also, the Potency entry in [10], in [11], in [12], in [13], in assay [19] and in assay [15] was “inactive” each time. Also, the Potency entry in assay [16] is “inactive”.
As to `Cc1cc(=O)n(-c2ccccc2)n1C`, the result in assay [1], in assay [2], in [3], in assay [4], in assay [5] and in assay [6] was inactive. Besides, the compound was classed as inactive in assay [7], in assay [14], in assay [17] and in [18]. Besides, the Potency entry in assay [10], in assay [11], in [12], in [13], in assay [19] and in assay [15] was “inactive” each time. The Potency result in assay [16] is “inactive”.
Regarding `O=C1CN(/N=C/c2ccc([N+](=O)[O-])o2)C(=O)N1`, the call in assay [1], in assay [2], in [3], in assay [4], in assay [5] and in assay [6] was inactive. Also, the compound was called inactive in assay [7] and in assay [9]. Also, the Potency result in [8] and in assay [10] was “inactive” each time. For the same compound, the Potency was 60.9 µM (active) in assay [11]; 54.3 µM (active) and 68.6 µM (active) in [12]; 60.9 µM (active) in assay [13]; 15.6 µM (active) and 54.3 µM (active) and 48.6 µM (active) in [15]; 60.9 µM (active) and 68.6 µM (active) in [16].
